The experiment has as its target Glucose transporter (Leishmania mexicana) (UniProt O61059). The experiment is described as follows: ST_JUDE_LEISH: Cytotoxicity at 2uM final concentration against transgenic Leishmania Mexicana promastigotes LmGT2 that are glucose transport deficient and complemented with the L. Mexicana glucose transporter 2. Activity is measured by DNA content using SYBR green in vitro. It counts as functional.
For orientation: inhibition means the relative decrease from the control value, in per cent. For `Cc1ccc(C(=O)Nc2cc(S(=O)(=O)N3CCCC3)ccc2OCC(F)(F)F)cc1`, the inhibition was 4.69%. The result for `CC(Nc1ccc2c(c1)OCCO2)C(=O)Nc1cc(C(F)(F)F)ccc1N1CCOCC1` (centres undefined) reads 6.63%. For the molecule `N#Cc1ccc(-c2ccc(C(=O)NCCCCN3CCC(c4cn(CCO)c5ccccc45)CC3)cc2)cc1`, the inhibition stood at 0.2%.

Take `CCCc1ccc(N2C(N)=NC(N)=NC2(C)C)cc1`: the inhibition is -2.29%. The result for `CCNc1cc(C(=O)N[C@@H](Cc2ccccc2)[C@H](O)CNC(C)(C)c2cccc(OC)c2)cc(N2CCCC2=O)c1` reads -0.62%; that for `CC(C)CN(Cc1c(O)ccc2[nH]c(-c3ccc(F)cc3F)nc12)CC(C)C`, 5.69%. The result for `O=C(Nc1ccc(CN2CCOCC2)cc1)c1ccc(-c2ccc(Cl)cc2)o1` reads -4.75%.

As for `Cc1cccc2nc(-c3cccc(-c4ccc(NC(=O)C(=O)c5cccn5C)cc4)c3)[nH]c12`, the inhibition was -2.97%. The result for `CC(C)CN1CCCN(Cc2cccc(NC(=O)c3ccc(-c4ccccc4)cc3)c2)CC1` reads -5.07%; that for `O=C(N/N=C/c1nc2ccccc2[nH]1)c1cccc([N+](=O)[O-])c1`, 0.25%; that for `CCCOc1ccc(NC(=O)c2cccs2)cc1Cl`, 9.7%. In the case of `CC(=O)Nc1ccc(OCCCN(Cc2ccccc2C(F)(F)F)c2ccc(C(F)(F)F)c(C#N)c2)c(Cl)c1` it was 1.94%; in that of `CCCN(CCC)CCOc1ccc(C(O)(C#CC(O)(c2ccc(OCCN(CCC)CCC)cc2)c2cccc(Cl)c2)c2cccc(Cl)c2)cc1` (centres undefined), 2.38%. Take `COc1ccc(NC(=O)Nc2cc(C)nc3cccnc23)cc1Cn1ccnc1`: the inhibition worked out at 0.47%. The result for `COc1ccc(OC)c(NC(=O)c2c(-c3c(F)cccc3Cl)noc2C)c1` reads 2.52%; that for `COc1ccc2nccc([C@@H](O)CN3CCC(NC[C@H](Cc4ccccc4)NC(=O)OC(C)(C)C)CC3)c2c1`, 2.75%. The result for `CC(C)COc1ccc(C(O)C(CN2CCCCC2)c2ccccc2)cc1` (centres undefined) reads 3.27%. The result for `COc1cc2c(cc1NC(=O)CN1CCN(C(=O)c3ccco3)CC1)oc1ccccc12` reads -0.96%; that for `CC(=O)Nc1ccc(C(=O)Nc2ccc(-c3cccc(-c4nc5cc(F)ccc5[nH]4)c3)cc2)cn1`, -4.38%. Regarding `CC(C)S(=O)(=O)N1CCN(Cc2ccc3c(c2)nc(NC(=O)c2ccsc2)n3C[C@H](O)c2ccccc2)CC1`, the inhibition is -0.17%. Take `COc1ccc2nccc([C@@H](O)CN3CCC(NC(=O)C(c4cc5ccccc5o4)N4CCN(c5ccccc5OC)CC4)CC3)c2c1` (some centres undefined): the inhibition was -0.23%. `O=C(Nc1cccc(-c2cccc(-c3nc4ccccc4[nH]3)c2)c1)c1cccnc1`: the inhibition was found to be 0.76%. The result for `Nc1ncc(-c2ccccc2)cc1-c1nc2cc(Cl)c(F)cc2[nH]1` reads 3.16%; that for `O=C(CCNc1ccnc(NCC2CCCCC2)n1)Nc1ccccc1`, 3.46%.

The values are drawn from ChEMBL document CHEMBL3433997, “St. Jude Leishmania screening dataset” (2016).
